In PubChem BioAssay:
Potency and affinity values are given separately. Inconclusive results are not listed. Active and inactive are the calls of the source. Unless noted, the rule behind the calls is not given here.

Experiments:
[1] = cytotoxicity in PAX8-dependent RMG-1 cells, dose response, cell-based, cherry-pick (AID 687029;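 active = signal drop whose fitted half-maximal concentration is at most twice the top valid dose, in every test run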;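 note: cells exposed to compound for 96 hours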)
[2] = cytotoxicity in IOSE-T80 ovarian epithelial cells, dose response, selectivity assay for PAX8 inhibitor project, cell-based, cherry-pick (AID 687032;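 active = fitted half-maximal concentration for viability loss no higher than twice the top valid dose, in every repeat run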;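 note: cells exposed to compound for 96 h before reading; 0% = neutral control wells and -100% = 2 µM mitoxantrone kill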)
[3] = inhibitors of CMV-promoter luciferase reporter, dose response, counter-screen for Pax8 inhibitor project, cell-based, HEK293, luminescence, dry powder (AID 743020;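 active = signal-lowering compounds whose fitted half-maximal concentration is at or below twice the top tested dose in every run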;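 note: HEK293 cells stably expressing the CMV luciferase reporter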)
[4] = non-specific cell cytotoxicity, dose response, cytotoxicity control for PAX8 inhibitor project, plate reader, dry powder samples (AID 743021)
[5] = IGROV1 ovarian cancer cell cytotoxicity, dose response, PAX8 inhibitor project, plate reader, dry powder samples (AID 743043);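 note: more negative means fewer viable cells or more cytotoxicity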
[6] = NIH:OVCAR-3 ovarian cancer cell cytotoxicity, dose response, PAX8 inhibitor project, plate reader, dry powder samples (AID 743044); details: max activity: at 35 µM, active compounds read low unless noted
[7] = IOSE-T80 ovarian epithelial cell cytotoxicity, dose response, cytotoxicity control for PAX8 inhibitor project, plate reader, dry powder samples (AID 743045);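 note: 0% = neutral control median and -100% = positive control median; more negative values mean more cell killing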
[8] = A2780 ovarian cancer cell cytotoxicity, dose response, cytotoxicity control, plate reader, dry powder samples (AID 743046);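 note: 0% = neutral control wells and -100% = cytotoxic reference compound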
[9] = cytotoxicity in OVCAR8 ovarian cancer cells, dose response, PAX8 project, cell-based, plate reader, dry powder samples (AID 743197)

Measured: max activity

C[C@@H]1CCCCO[C@@H](CN(C)Cc2ccc(Cl)c(Cl)c2)[C@H](C)CN([C@H](C)CO)C(=O)c2cc(NC(=O)Nc3ccccc3)ccc2O1
inactive: [1] | [2] | [3] | [4] | [5] | [6] 13.2% [at 0.5 µM, active compounds read low] | [7] | [8] | [9]

C[C@H]1CN([C@@H](C)CO)C(=O)c2c(c3ccccc3n2C)-c2ccccc2CO[C@@H]1CN(C)Cc1ccc(-c2ccccc2)cc1
inactive: [1] | [2] | [3] | [4] | [5] | [6] 59% [at 30 µM, active compounds read low] | [7] | [8] | [9]

Cc1ccc(S(=O)(=O)N(C)C[C@H]2Oc3ccc(NC(=O)Nc4ccc(C(F)(F)F)cc4)cc3CC(=O)N([C@@H](C)CO)C[C@H]2C)cc1
inactive: [1] | [2] | [3] | [4] | [5] | [6] 15.5% [at 0.26 µM, active compounds read low] | [7] | [8] | [9]

O=C(C[C@@H]1C[C@H]2c3cc(NC(=O)C4CCOCC4)ccc3O[C@H]2[C@H](CO)O1)NCc1ccc(Oc2ccccc2)cc1
inactive: [1] | [2] | [3] | [4] | [5] | [6] -20% [at 8 µM, active compounds read low] | [7] | [8] | [9]

C[C@H]1CCCCO[C@H](CN(C)S(=O)(=O)c2ccc(Cl)cc2)[C@@H](C)CN([C@@H](C)CO)C(=O)c2cc(NS(=O)(=O)c3ccc(Cl)cc3)ccc2O1
inactive: [1] | [2] | [3] | [4] | [5] | [6] -21.5% | [7] | [8] | [9]

C[C@@H]1CCCCO[C@H](CN(C)C(=O)Nc2ccc(C(F)(F)F)cc2)[C@@H](C)CN([C@@H](C)CO)C(=O)c2cc(NS(=O)(=O)c3cccs3)ccc2O1
inactive: [1] | [2] | [3] | [4] | [5] | [6] -19.5% [at 4.2 µM, active compounds read low] | [7] | [8] | [9]

C[C@@H]1CCCCO[C@@H](CN(C)C(=O)Cc2ccccc2)[C@@H](C)CN([C@@H](C)CO)C(=O)c2cc(NC(=O)Nc3ccc(C(F)(F)F)cc3)ccc2O1
inactive: [1] | [2] | [3] | [4] | [5] | [6] -12.2% [at 16 µM, active compounds read low] | [7] | [8] | [9]

C[C@H](CO)N1C[C@H](C)[C@@H](CN(C)CC2CCCCC2)Oc2ccc(NC(=O)Nc3ccc4c(c3)OCO4)cc2CC1=O
inactive: [1] | [2] | [3] | [4] | [5] | [6] 15.5% [at 1 µM, active compounds read low] | [7] | [8] | [9]

COc1ccccc1S(=O)(=O)N(C)C[C@@H]1Oc2cc(C#CCC3CCCC3)ccc2S(=O)(=O)N([C@@H](C)CO)C[C@@H]1C
inactive: [1] | [2] | [3] | [4] | [5] | [6] -15.5% | [7] | [8] | [9]

C[C@H](CO)N1C[C@H](C)[C@H](CN(C)Cc2ccc(Cl)c(Cl)c2)Oc2c(NS(=O)(=O)c3ccc(Cl)cc3)cccc2C1=O
inactive: [1] | [2] | [3] | [4] | [5] | [6] 53.6% | [7] | [8] | [9]

C[C@@H]1CCCCO[C@@H](CN(C)Cc2ccc(Cl)c(Cl)c2)[C@H](C)CN([C@@H](C)CO)C(=O)c2cc(NC(=O)Cc3ccccc3)ccc2O1
inactive: [1] | [2] | [3] | [4] | [5] | [6] -29.2% [at 16 µM, active compounds read low] | [7] | [8] | [9]

Cc1ccc(S(=O)(=O)N[C@@H]2C=C[C@@H](CC(=O)N3CCC(Cc4ccccc4)CC3)O[C@@H]2CO)cc1
inactive: [1] | [2] | [3] | [4] | [5] | [6] -14.5% [at 16 µM, active compounds read low] | [7] | [8] | [9]

O=S(=O)(c1ccc(F)cc1)N1C[C@H]2[C@@H](c3ccccc31)[C@H](CO)N2Cc1ccccc1Cl
inactive: [1] | [2] | [3] | [4] | [5] | [6] 16.9% | [7] | [8] | [9]

C[C@H]1CCCCO[C@@H](CN(C)C)[C@@H](C)CN([C@@H](C)CO)C(=O)c2cc(NC(=O)Nc3ccc(C(F)(F)F)cc3)ccc2O1
inactive: [1] | [2] | [3] | [4] | [5] | [6] -16.2% [at 8 µM, active compounds read low] | [7] | [8] | [9]

C[C@@H]1CN([C@H](C)CO)C(=O)Cc2cc(NC(=O)Nc3ccc(F)cc3)ccc2O[C@@H]1CN(C)Cc1ccc(Cl)c(Cl)c1
inactive: [1] | [2] | [3] | [4] | [5] | [6] 27.5% | [7] | [8] | [9]

C[C@@H]1CN([C@@H](C)CO)C(=O)c2cc(NC(=O)Nc3ccc(C(F)(F)F)cc3)ccc2O[C@@H](C)CCCCO[C@H]1CN(C)Cc1ccc(Cl)c(Cl)c1
inactive: [1] | [2] | [3] | [4] | [5] | [6] -12.8% [at 0.26 µM, active compounds read low] | [7] | [8] | [9]

C[C@@H]1CN([C@@H](C)CO)C(=O)Cc2cc(N(C)C)ccc2O[C@H]1CN(C)Cc1ccc(Oc2ccccc2)cc1
inactive: [1] | [2] | [3] | [4] | [5] | [6] -11.3% [at 4.2 µM, active compounds read low] | [7] | [8] | [9]

C[C@H](CO)N1C[C@H](C)[C@H](CN(C)C(=O)NC2CCCCC2)Oc2cc(C#Cc3cccc(F)c3)ccc2S1(=O)=O
inactive: [1] | [2] | [3] | [4] | [5] | [6] 16.5% [at 0.5 µM, active compounds read low] | [7] | [8] | [9]

C[C@H]1CN([C@@H](C)CO)C(=O)c2cccc(NC(=O)Nc3ccc(F)cc3)c2O[C@H]1CN(C)C(=O)Nc1ccc(C(F)(F)F)cc1
inactive: [1] | [2] | [3] | [4] | [5] | [6] 10.2% [at 0.26 µM, active compounds read low] | [7] | [8] | [9]

Cc1ccc(S(=O)(=O)N(C)C[C@H]2Oc3ccc(NC(=O)Nc4ccc(C(F)(F)F)cc4)cc3CC(=O)N([C@H](C)CO)C[C@@H]2C)cc1
inactive: [1] | [2] | [3] | [4] | [5] | [6] 49.2% [at 16 µM, active compounds read low] | [7] | [8] | [9]

CCCN(C)C[C@H]1OCCCC[C@@H](C)Oc2ccc(NC(=O)c3ccccc3)cc2C(=O)N([C@H](C)CO)C[C@H]1C
inactive: [1] | [2] | [3] | [4] | [5] | [6] 25.8% [at 0.5 µM, active compounds read low] | [7] | [8] | [9]

C[C@@H]1CCCCO[C@@H](CN(C)C(=O)C2CCCCC2)[C@H](C)CN([C@H](C)CO)C(=O)c2cc(NS(=O)(=O)c3ccc(Cl)cc3)ccc2O1
inactive: [1] | [2] | [3] | [4] | [5] | [6] -13.3% [at 0.5 µM, active compounds read low] | [7] | [8] | [9]

C[C@H](CO)N1C[C@H](C)[C@H](CN(C)Cc2ccc(Cl)c(Cl)c2)OCCCC[C@H](C)Oc2ccc(NC(=O)NC3CCCCC3)cc2C1=O
inactive: [1] | [2] | [3] | [4] | [5] | [6] -2.95% | [7] | [8] | [9]

C[C@@H]1CN([C@@H](C)CO)C(=O)c2cc(NS(=O)(=O)c3ccc(Cl)cc3)ccc2O[C@@H](C)CCCCO[C@H]1CN(C)Cc1ccc(C(F)(F)F)cc1
inactive: [1] | [2] | [3] | [4] | [5] | [6] 22.1% [at 16 µM, active compounds read low] | [7] | [8] | [9]

Cc1cccc(S(=O)(=O)N2CC[C@@H]3[C@H](CO)Nc4ccc(C5=CCCCC5)cc4[C@@H]32)c1
inactive: [1] | [2] | [3] | [4] | [5] | [6] 25.1% [at 1.1 µM, active compounds read low] | [7] | [8] | [9]

Cc1ccc(S(=O)(=O)Nc2ccc3c(c2)C(=O)N([C@@H](C)CO)C[C@@H](C)[C@@H](CN(C)Cc2ccc(Cl)c(Cl)c2)OCCCC[C@@H](C)O3)cc1
inactive: [1] | [2] | [3] | [4] | [5] | [6] -8.95% | [7] | [8] | [9]

C[C@@H]1CN([C@@H](C)CO)C(=O)Cc2cc(NC(=O)C3CC3)ccc2O[C@H]1CN(C)Cc1ccc(-c2ccccc2)cc1
inactive: [1] | [2] | [3] | [4] | [5] | [6] 11.5% [at 0.26 µM, active compounds read low] | [7] | [8] | [9]

C[C@@H]1CCCCO[C@H](CN(C)Cc2ccc(Cl)c(Cl)c2)[C@@H](C)CN([C@@H](C)CO)C(=O)c2cc(NS(=O)(=O)c3ccc(Cl)cc3)ccc2O1
inactive: [1] | [2] | [3] | [4] | [5] | [6] -6.91% [at 4.2 µM, active compounds read low] | [7] | [8] | [9]
